Bioassay records deposited in PubChem BioAssay by Sanford-Burnham Center for Chemical Genomics.
CYP2C9 inhib: human CYP2C9 inhibition; CYP2C9 Supersomes, luciferin-H conversion, luminescence; inhibition, % at 5 µM; hit rate 20% among 96,000; AID 777;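 active means blocking of liver enzyme CYP2C9 beyond about 50% at 5 µM, limit read from the data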
CD11b adhes inh: CD11b/CD18-fibrinogen binding inhibition | P05107+P11215 | K562 CD11b/CD18 adhesion to fibrinogen, ATPlite luminescence; Mn2+ added to activate the integrin | inhibition, % at 10 µM | hit rate 0.54% among 93,000;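 active means primary inhibition of 50% or more at 10 µM, then 40% or more on retest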
Target sequence (P05107 whole entry, looked up, other chains not shown): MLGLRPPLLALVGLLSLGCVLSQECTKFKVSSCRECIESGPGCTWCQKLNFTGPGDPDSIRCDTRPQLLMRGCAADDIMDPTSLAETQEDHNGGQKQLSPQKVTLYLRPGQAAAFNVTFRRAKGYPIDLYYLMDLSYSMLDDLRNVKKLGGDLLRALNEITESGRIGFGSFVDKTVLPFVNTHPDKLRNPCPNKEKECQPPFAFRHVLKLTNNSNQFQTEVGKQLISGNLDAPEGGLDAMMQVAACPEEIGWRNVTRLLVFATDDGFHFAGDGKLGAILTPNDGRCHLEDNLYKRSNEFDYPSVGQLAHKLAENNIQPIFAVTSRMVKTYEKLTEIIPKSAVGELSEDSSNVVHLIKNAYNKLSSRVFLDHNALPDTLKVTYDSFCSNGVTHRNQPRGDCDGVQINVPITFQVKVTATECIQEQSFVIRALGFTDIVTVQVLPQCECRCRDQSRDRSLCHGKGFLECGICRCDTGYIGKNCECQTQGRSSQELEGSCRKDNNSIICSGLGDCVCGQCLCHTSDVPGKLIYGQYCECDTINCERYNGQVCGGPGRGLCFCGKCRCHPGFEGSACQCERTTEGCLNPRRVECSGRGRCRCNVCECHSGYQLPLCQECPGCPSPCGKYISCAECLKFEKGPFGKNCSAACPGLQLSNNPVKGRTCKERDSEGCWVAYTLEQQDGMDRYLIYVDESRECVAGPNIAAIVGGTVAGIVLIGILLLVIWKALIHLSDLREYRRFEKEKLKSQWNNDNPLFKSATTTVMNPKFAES
CYP2C19 inh: inhibitors of human CYP2C19; P33261; CYP2C19 Supersomes, luciferin-H EGE luminescence, 30 min; inhibition, % at 5 µM; hit rate 21% among 96,000;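 active means CYP2C19 inhibition above a set limit at 5 µM in the primary screen, cut at about 50% in these data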
CYP2C19 activ: cytochrome P450 2C19 (human) activation. P33261. recombinant CYP2C19, luciferin-H EGE luminescence; active compounds read high; 0 = fully inhibited enzyme, 1 = untreated enzyme. activation factor at 5 µM. 96,000 tested, under 10 active. AID 1025;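 active means activation factor of at least 2 at 5 µM in the primary screen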
CYP2C9 act: CYP2C9 (human) activation. recombinant CYP2C9, luciferin-H conversion, luminescence; active compounds read high; factor 1 = untreated enzyme, 0 = blocked. activation factor at 5 µM. hit rate 1.4% among 96,000;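 active means activation factor of 2 or more for CYP2C9 at a 5 µM dose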
Mac1 fbg enh: increases human CD11b/CD18 adhesion to fibrinogen; P05107+P11215; K562 CD11b/CD18 adhesion to fibrinogen, ATPlite luminescence; activation, % at 10 µM; hit rate 0.07% among 93,000; AID 1499;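 active means 10 µM primary screen giving 50% or more activity, confirmed by 40% or more on retest at that dose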
A number is an active result; n = inactive; x = no result shown. Sampled rows, rich in hits. Any-hit rate of the full collection: about 28%.

SMILES	CYP2C9 inhib	CD11b adhes inh	CYP2C19 inh	CYP2C19 activ	CYP2C9 act	Mac1 fbg enh
CC(=O)N/C(=C\c1ccccc1)C(=O)NCC(=O)O	x	n	x	x	x	n
O=C(Nc1nnc(-c2ccccc2Cl)o1)c1ccc(S(=O)(=O)N2CCCCCC2)cc1	54.5	n	n	n	n	n
O=C(c1ccc(Br)o1)N1CCN(c2ccccn2)CC1	77	n	90	n	n	n
Cc1ccc(NC2=NC(C(=O)Nc3ccc(C)c(C)c3)CC(=O)N2)cc1 (centres undefined)	n	n	n	n	n	n
Cc1noc2ncnc(Oc3ccc(F)cc3)c12	n	n	n	n	n	n
COc1cccc(C2CC(c3cccc(C)c3)n3ncnc3N2)c1 (centres undefined)	67	n	74	n	n	n
O=C(/C=C/c1ccc(OCCCF)cc1)NCc1ccc(Cl)cc1	n	n	n	n	n	n
CCOc1ccccc1N(CC(=O)N1CCOCC1)S(=O)(=O)c1ccc(SC)cc1	n	n	n	n	n	n
Cc1ccc2nc(Nc3nc(-c4ccccc4)cc(=O)[nH]3)nc(C)c2c1	55	x	n	n	n	x
CCOC(=O)c1c(NC(=O)CSc2nnnn2C)sc(C)c1-c1ccc(C)cc1	76	n	n	n	n	n
COc1ccc(N/C(=C(/C(Cl)=C(Cl)Cl)[N+](=O)[O-])n2nnc3ccccc32)cc1OC	n	n	n	n	n	n
CN(C)S(=O)(=O)N1CCN(C(=O)c2cccs2)CC1	n	n	75.7	n	n	n
CCC(C)(C)n1nnnc1CN1CCC(c2nc3ccc(C)cc3[nH]2)CC1	66	n	n	n	n	n
Cc1c(Br)cc(-c2nnco2)cc1Br	n	n	n	n	2.9	n
Cc1cccc(Cn2c(Cc3ccccc3)nc3ccccc32)c1	x	n	x	x	x	n
CCCCC(NC(C)=O)c1nc2ccccc2[nH]1 (centres undefined)	n	n	64	n	n	n
Cc1nc2ccc(S(=O)(=O)NCC(=O)N3CCCC(C)C3)cc2s1 (centres undefined)	n	n	n	n	n	n
COc1ccccc1OCCOc1ccccc1/C=N/n1cnnc1	n	n	75	n	n	n
CC(C)(C)C(=O)Cn1c(=N)n(Cc2ccccc2Cl)c2ccccc21	n	n	n	n	n	n
N#CC1=C(N)Oc2n[nH]c(-c3ccccc3)c2C1c1cccc(OC(=O)N2CCOCC2)c1 (centres undefined)	56.8	n	n	n	n	n
Cc1ccccc1OCCCCc1c(C)n[nH]c1C	50.5	90.3	65.2	n	n	n
O=C(Nc1ccn(Cc2c(F)c(F)c(F)c(F)c2F)n1)c1ccc(COc2ccccc2Cl)cc1	70	n	n	n	n	n
CCCC(=O)c1c(C)c2ccccc2n1C	n	n	n	n	n	n
Cc1cc(C)cc(OC(=O)N2CCOCC2)c1	n	n	n	n	n	n
O=C(CSc1nc(O)c(C2CCCCC2)c(=O)[nH]1)Nc1ccc(Cl)cc1	66	n	n	n	n	n
SMILES	CYP2C9 inhib	CD11b adhes inh	CYP2C19 inh	CYP2C19 activ	CYP2C9 act	Mac1 fbg enh
CCOc1ccc(-c2c(=O)n(OCc3ccc([N+](=O)[O-])cc3)c3ccccc3[n+]2[O-])cc1	x	n	x	x	x	n
CC1CCCCN1C(=O)Cn1cc(/C=C2/C(=O)Nc3ccccc32)c2ccccc21 (centres undefined)	58	n	n	n	n	n
COC(=O)c1ccc(CSc2nc3c(cnn3-c3ccc(Cl)cc3)c(=O)[nH]2)o1	75.9	n	90.0	n	n	n
O=C(NC1CC1)C1=COCCO1	n	n	n	n	n	n
O=C(COC(=O)c1cncc(Br)c1)NCCC1=CCCCC1	72	n	88	n	n	n
O=C(NCc1ccccc1)C1CCN(S(=O)(=O)c2cccc3cccnc23)CC1	n	n	n	n	n	n
CC(=O)OCCOc1nc(N(C)C)nc(N(C)C)n1	n	n	n	n	n	n
Cc1ccc(C(=O)NNC(=O)CSc2nnc3c(n2)[nH]c2ccc(C)cc23)cc1	n	x	n	n	n	x
CCOc1cc(/C=N/NC(N)=O)cc(Br)c1OCC(=O)Nc1ccccc1C	82	n	59	n	n	n
Cc1ccc(N(c2ncnc(N)c2[N+](=O)[O-])C2CCCCC2)cc1	n	x	n	n	n	x
